Test results from the supplement of paper PMC8728848.
The sample as a whole holds a higher share of the strongest signals than the screen did.

How the values were obtained:
Assay in all cases: glycan array binding signal (z-score within array); higher = stronger binding
Settings in all cases: glycan notation: IUPAC condensed, linker removed
[1] = biological target: Fuc(a1-2)Gal(b1-3)GlcNAc(b1-2)Man(a1-3)[Fuc(a1-2)Gal(b1-3)GlcNAc(b1-2)Man(a1-6)]Man(b1-4)GlcNAc(b1-4)GlcNAc
How it was run: (§1)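 Columns mapping to the same glycan were averaged after glycan names were converted to IUPAC-condensed notation. The data come from 3228 arrays in the Consortium for Functional Glycomics database, limited to those with an available protein sequence. Binding is reported as a within-array Z-score averaged across arrays of one protein sequence and across linkers.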

[2] = biological target: Fuc(a1-2)Gal(b1-3)GlcNAc(b1-3)Gal(b1-4)Glc
How it was run: as §1

[3] = biological target: Fuc(a1-2)Gal(b1-3)GlcNAc(b1-3)[Gal(b1-4)GlcNAc(b1-6)]Gal(b1-4)Glc
How it was run: as §1

[4] = biological target: Fuc(a1-2)Gal(b1-4)Glc
How it was run: as §1

[5] = biological target: Fuc(a1-2)Gal(b1-4)GlcNAc(b1-6)GalNAc
How it was run: as §1

[6] = biological target: Fuc(a1-2)[Gal(a1-3)]Gal(b1-3)GalNAc
How it was run: as §1

[7] = biological target: Fuc(a1-2)[Gal(a1-3)]Gal(b1-4)Glc
How it was run: as §1

[8] = biological target: Fuc(a1-2)[Gal(a1-4)]Gal(b1-4)GlcNAc
How it was run: as §1

[9] = biological target: Fuc(a1-2)[GalNAc(a1-3)]Gal(b1-4)GlcNAc
How it was run: as §1

[10] = biological target: Fuc(a1-3)[Gal(b1-4)]GlcNAc(b1-2)Man(a1-3)[Fuc(a1-3)[Gal(b1-4)]GlcNAc(b1-2)Man(a1-6)]Man(b1-4)GlcNAc(b1-4)GlcNAc
How it was run: as §1

[11] = biological target: Fuc(a1-3)[Gal(b1-4)]GlcNAc(b1-6)GalNAc
How it was run: as §1

[12] = biological target: Gal(a1-3)Gal(b1-3)GlcNAc(b1-2)Man(a1-3)[Gal(a1-3)Gal(b1-3)GlcNAc(b1-2)Man(a1-6)]Man(b1-4)GlcNAc(b1-4)GlcNAc
How it was run: as §1

[13] = biological target: Gal(a1-3)Gal(b1-3)[Fuc(a1-4)]GlcNAc(b1-2)Man(a1-3)[Gal(a1-3)Gal(b1-3)[Fuc(a1-4)]GlcNAc(b1-2)Man(a1-6)]Man(b1-4)GlcNAc(b1-4)GlcNAc
How it was run: as §1

[14] = biological target: Gal(a1-4)Gal(b1-3)GlcNAc(b1-2)Man(a1-3)[Gal(a1-4)Gal(b1-3)GlcNAc(b1-2)Man(a1-6)]Man(b1-4)GlcNAc(b1-4)GlcNAc
How it was run: as §1

[15] = biological target: Gal(a1-4)Gal(b1-4)Glc
How it was run: as §1

[16] = biological target: Gal(b1-3)GlcNAc(b1-2)Man(a1-3)[Gal(b1-3)GlcNAc(b1-2)Man(a1-6)]Man(b1-4)GlcNAc(b1-4)GlcNAc
How it was run: as §1

[17] = biological target: Gal(b1-3)GlcNAc(b1-3)Gal(b1-4)[Fuc(a1-3)]GlcNAc(b1-6)[Gal(b1-3)GlcNAc(b1-3)]Gal(b1-4)Glc
How it was run: as §1

[18] = biological target: Gal(b1-3)GlcNAc6S
How it was run: as §1

[19] = biological target: Gal(b1-4)GlcNAc(b1-2)Man(a1-3)[Man(a1-6)]Man(b1-4)GlcNAc(b1-4)GlcNAc
How it was run: as §1

[20] = biological target: Gal(b1-4)GlcNAc(b1-3)Gal(b1-4)GlcNAc(b1-3)Gal(b1-4)GlcNAc(b1-2)Man(a1-3)[Gal(b1-4)GlcNAc(b1-3)Gal(b1-4)GlcNAc(b1-3)Gal(b1-4)GlcNAc(b1-2)Man(a1-6)]Man(b1-4)GlcNAc(b1-4)GlcNAc
How it was run: as §1

[21] = biological target: Gal(b1-4)GlcNAc(b1-3)Gal(b1-4)GlcNAc(b1-3)Gal(b1-4)GlcNAc(b1-3)Gal(b1-4)GlcNAc(b1-2)Man(a1-3)[Gal(b1-4)GlcNAc(b1-3)Gal(b1-4)GlcNAc(b1-3)Gal(b1-4)GlcNAc(b1-3)Gal(b1-4)GlcNAc(b1-2)Man(a1-6)]Man(b1-4)GlcNAc(b1-4)GlcNAc
How it was run: as §1

[22] = biological target: Gal(b1-4)GlcNAc(b1-3)Gal(b1-4)GlcNAc(b1-3)Gal(b1-4)GlcNAc(b1-3)Gal(b1-4)GlcNAc(b1-3)Gal(b1-4)GlcNAc(b1-2)Man(a1-3)[Gal(b1-4)GlcNAc(b1-3)Gal(b1-4)GlcNAc(b1-3)Gal(b1-4)GlcNAc(b1-3)Gal(b1-4)GlcNAc(b1-3)Gal(b1-4)GlcNAc(b1-2)Man(a1-6)]Man(b1-4)GlcNAc(b1-4)GlcNAc
How it was run: as §1

[23] = biological target: Gal(b1-4)GlcNAc(b1-3)Gal(b1-4)[Fuc(a1-3)]GlcNAc(b1-3)Gal(b1-4)[Fuc(a1-3)]GlcNAc
How it was run: as §1

[24] = biological target: Gal(b1-4)GlcNAc(b1-6)GalNAc
How it was run: as §1

[25] = biological target: Gal3S(b1-3)GlcNAc
How it was run: as §1

[26] = biological target: Gal6S(b1-4)Glc6S
How it was run: as §1

[27] = biological target: Gal6S(b1-4)GlcNAc
How it was run: as §1

[28] = biological target: GalNAc(b1-4)Gal(b1-4)Glc
How it was run: as §1

[29] = biological target: Glc(a1-6)Glc(a1-6)Glc(a1-6)Glc
How it was run: as §1

[30] = biological target: Glc(b1-4)Glc
How it was run: as §1

B1: PX9961Q-bfa-504-27-504 (Bacteroides fragilis) (protein)
chain: NDWLDRKPADGIPSEDAITNYNDALTARTGMYDGIQGNSNATSYYGARMFYYGDVRADDMQARTQGMRSSSCYEMLYTVDDAPNMWNIPYNVIRRANRLIEAINEKKVTDATEAQIGKIYSEALVVRALVHFDLVRIYGMPYTADNGASLGVPVIVKPLERNDLPSRNTVAEVYTQVITDLTDAINSGYLAKDQTPGYINEWAAKALLTRVYLTKGDNENALKVAEDIITNSPYKLWTNEEYVNAWYKSNGAHTNEMIFEVVNASNDDWTDRNGIAYLLNENGYADAIVTKSFMNMLSQDPKDVRIGMVLPAQYDKDLQEEYGDAKIFINKFPADKDDVGEMRLNNLPLLRLSEVYLSAAEAAAKLGGHQDKAAKYLNEIVQRANPEAKAISEADATVERIILERRKEMIGEGQRYFDALRNNETIVRYKDEGDKGYHYSLIKESQSFDRTYFRAILPIPVDETNVNPNLRAQQNPGY
glycan array binding signal (z-score) [1]: 2.69
glycan array binding signal (z-score) [2]: 0.015
glycan array binding signal (z-score) [3]: -0.322
glycan array binding signal (z-score) [4]: -0.701
glycan array binding signal (z-score) [5]: 0.145
glycan array binding signal (z-score) [6]: 0.904
glycan array binding signal (z-score) [7]: 0.106
glycan array binding signal (z-score) [8]: 1.12
glycan array binding signal (z-score) [9]: -0.704
glycan array binding signal (z-score) [10]: 0.155
glycan array binding signal (z-score) [11]: 4.03
glycan array binding signal (z-score) [12]: 0.772
glycan array binding signal (z-score) [13]: 8.13
glycan array binding signal (z-score) [14]: 2.6
glycan array binding signal (z-score) [15]: 0.623
glycan array binding signal (z-score) [16]: 3.77
glycan array binding signal (z-score) [17]: 12.8
glycan array binding signal (z-score) [18]: -0.822
glycan array binding signal (z-score) [19]: -0.622
glycan array binding signal (z-score) [20]: 2.45
glycan array binding signal (z-score) [21]: 2.49
glycan array binding signal (z-score) [22]: 0.85
glycan array binding signal (z-score) [23]: -0.284
glycan array binding signal (z-score) [24]: 0.056
glycan array binding signal (z-score) [25]: -0.053
glycan array binding signal (z-score) [26]: -0.063
glycan array binding signal (z-score) [27]: -0.679
glycan array binding signal (z-score) [28]: 0.821
glycan array binding signal (z-score) [29]: -0.611
glycan array binding signal (z-score) [30]: -0.009
